Measured values as given in PubChem BioAssay (NCI).
Where “and” joins values, the source holds several entries; their conditions need not be identical. Identical values can stand only once. This is part of a sample that, as a whole, favours compounds with a hit. Of some 79,000 tested, about 15% had one in any assay. Some structures have more than one record in an assay (separate samples or runs), and their calls can disagree. Calls of active or inactive are those of the source. Rule as the data show it: active = growth inhibition above about 70%; inactive = the rest.

What was measured:
[1] = NCI Yeast Anticancer Drug Screen. Data for the mlh1 strain (AID 171);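 also: 0% = growth of vehicle-treated control cultures of the same strain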; conditions: S. cerevisiae mlh1 strain growth inhibition, stronger effect = higher value
Outline: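 Vehicle-normalised growth inhibition of a repair- or checkpoint-altered yeast strain following compound treatment.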

[2] = NCI Yeast Anticancer Drug Screen. Data for the sgs1 strain (AID 173);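 also: 0% = growth of vehicle-only control cultures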; conditions: S. cerevisiae sgs1 mutant, stronger effect = higher value
Outline: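 Screen format: yeast with repair or checkpoint alterations, compound exposure, growth read relative to vehicle.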

[3] = NCI Yeast Anticancer Drug Screen. Data for the mlh1 rad18 strain (AID 175); conditions: S. cerevisiae mlh1 rad18 strain growth inhibition, stronger effect = higher value
Outline: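 Vehicle-treated cultures served as the reference for growth inhibition in a yeast strain carrying DNA damage repair alterations exposed to each compound.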

[4] = NCI Yeast Anticancer Drug Screen. Data for the rad18 strain (AID 177); conditions: S. cerevisiae rad18 mutant growth inhibition, stronger effect = higher value
Outline: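 Test articles were incubated with altered yeast defective in DNA damage repair. Results are given as inhibition of growth versus vehicle.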

[5] = NCI Yeast Anticancer Drug Screen. Data for the rad52 strain (AID 147);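 also: 0% = growth of vehicle-treated control cultures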; conditions: S. cerevisiae rad52 mutant growth inhibition, stronger effect = higher value
Outline: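 Vehicle-treated cultures served as the reference for growth inhibition of compound-exposed yeast bearing a DNA repair mutation.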

[6] = NCI Yeast Anticancer Drug Screen. Data for the wt1 strain (AID 149);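 also: 0% = growth of vehicle-treated wt1 cultures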; conditions: S. cerevisiae wt1 strain (SPY 50644) growth inhibition, stronger effect = higher value
Outline: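 Vehicle-normalised growth inhibition; strain wt1; compound exposure.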

[7] = NCI Yeast Anticancer Drug Screen. Data for the mgt1 strain (AID 153); conditions: S. cerevisiae mgt1 mutant growth inhibition, stronger effect = higher value
Outline: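 mgt1 strain exposed; growth vs vehicle control recorded as inhibition.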

[8] = NCI Yeast Anticancer Drug Screen. Data for the rad50 strain (AID 155);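 also: 0% = growth of vehicle-only cultures of the same strain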; conditions: S. cerevisiae rad50 strain growth inhibition, stronger effect = higher value
Outline: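 A DNA repair-deficient yeast mutant serves as the test organism; compound-induced growth inhibition is calculated against vehicle-treated cells.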

[9] = NCI Yeast Anticancer Drug Screen. Data for the mec2-1 strain (AID 157); conditions: S. cerevisiae mec2-1 strain, stronger effect = higher value
Outline: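 Vehicle-treated cultures served as reference for growth inhibition of compound-exposed mec2-1 yeast.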

[10] = NCI Yeast Anticancer Drug Screen. Data for the rad14 strain (AID 159);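 also: 0% = growth of vehicle-treated control cultures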; conditions: S. cerevisiae rad14 strain growth inhibition, stronger effect = higher value
Outline: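 Vehicle-treated cultures served as the baseline for growth inhibition of a DNA repair-mutant yeast strain exposed to each compound.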

[11] = NCI Yeast Anticancer Drug Screen. Data for the sgs1 mgt1 strain (AID 161);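 also: 0% = growth of cultures given vehicle only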; conditions: S. cerevisiae sgs1 mgt1 strain, stronger effect = higher value
Outline: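 Inhibition of yeast growth, normalised to vehicle-treated controls, is reported for a strain bearing genetic alterations in DNA damage repair.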

[12] = NCI Yeast Anticancer Drug Screen. Data for the CLN2oe strain (AID 163);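 also: 0% = growth of vehicle-only control cultures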; conditions: S. cerevisiae CLN2oe strain, stronger effect = higher value
Outline: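 Inhibition relative to vehicle-treated yeast is reported. Cells: strain with genetic alteration in cell-cycle control, grown with compound.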

[13] = NCI Yeast Anticancer Drug Screen. Data for the cln2 rad14 strain (AID 165);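 also: 0% = growth equal to vehicle treated cultures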; conditions: S. cerevisiae cln2 rad14 strain, stronger effect = higher value
Outline: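 Each compound was tested on cln2 rad14 yeast. Inhibition of growth was calculated against vehicle-exposed controls.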

[14] = NCI Yeast Anticancer Drug Screen. Data for the bub3 strain (AID 167); conditions: S. cerevisiae bub3 mutant strain, stronger effect = higher value
Outline: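 Inhibition values come from growth of compound-treated mutant yeast normalised to vehicle-treated controls.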

[15] = NCI Yeast Anticancer Drug Screen. Data for the wt2 strain (AID 169);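 also: 0% = growth of vehicle-treated yeast cultures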; conditions: S. cerevisiae wt2 strain growth inhibition, stronger effect = higher value
Outline: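 Inhibition of yeast growth was determined after compound treatment, normalised to controls receiving only vehicle.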

[16] = NCI Yeast Anticancer Drug Screen. Data for the rad50EPP+ strain (AID 151);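 also: 0% = growth of vehicle-treated control cultures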; conditions: S. cerevisiae rad50 mutant strain, stronger effect = higher value
Outline: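 In this screen, rad50EPP+ yeast were exposed to compounds. Growth inhibition was scored against vehicle-treated controls.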

[17] = at 5.0 µM (retest, dose inferred, filed as 0.5)
[18] = at 50.0 µM (retest, dose inferred, filed as 5.0)

Measured: growth inhibition

O=[N+]([O-])c1ccc(C=Cc2ccccc2)cc1.[C-]#[O+].[C-]#[O+].[C-]#[O+].[Cr]
inactive: [1]; at 1.2 µM -1% | [1]; at 3.7 µM -1% | [1]; at 11.0 µM 9% | [1]; at 33.0 µM 65% | [2]; at 1.2 µM 9% | [2]; at 3.7 µM 30% | [2]; at 11.0 µM 66% | [3]; [17] 68% | [3]; at 50.0 µM 62.1%
active: [1]; at 100.0 µM 71% | [2]; at 33.0 µM 91% | [2]; at 100.0 µM 88% | [3]; [18] 96% | [4]; at 1.2 µM 70% | [4]; at 3.7 µM 93% | [4]; at 11.0 µM 94% | [4]; at 33.0 µM 89% | [4]; at 100.0 µM 86%

CC1CCC2(NC1)OC1CC3C4CCC5CC(OC6OC(CO)C(OC7OC(CO)C(O)C(OC8OCC(O)C(O)C8O)C7OC7OC(CO)C(O)C(O)C7O)C(O)C6O)CCC5(C)C4CCC3(C)C1C2C (centres undefined)
active: [5]; at 100.0 µM 76% | [8]; [18] 98% | [9]; [18] 97% | [10]; at 100.0 µM 77% | [11]; [18] 93% | [14]; [18] 74% | [15]; at 100.0 µM 99% | [1]; at 100.0 µM 90% | [3]; [18] 97% | [3]; at 50.0 µM 87.6%
inactive: [5]; at 1.2 µM 30% | [5]; at 3.7 µM 8% | [5]; at 11.0 µM 12% | [5]; at 33.0 µM 0% | [6]; at 1.2 µM -6% | [6]; at 3.7 µM -15% | [6]; at 11.0 µM -18% | [6]; at 33.0 µM -17% | [6]; at 100.0 µM 40% | [7]; at 1.2 µM -2% | [7]; at 3.7 µM -10% | [7]; at 11.0 µM -11% | [7]; at 33.0 µM -11% | [7]; at 100.0 µM 44% | [8]; at 1.2 µM -2% | [8]; at 3.7 µM -16% | [8]; [17] 1% | [8]; at 11.0 µM -14% | [8]; at 33.0 µM -6% | [8]; at 50.0 µM 28.9% | [8]; at 100.0 µM 62% | [9]; at 1.2 µM 13% | [9]; at 3.7 µM -14% | [9]; [17] 13% | [9]; at 11.0 µM -15% | [9]; at 33.0 µM 2% | [9]; at 50.0 µM 6.1% | [9]; at 100.0 µM 14% | [10]; at 1.2 µM 18% | [10]; at 3.7 µM 6% | [10]; at 11.0 µM -5% | [10]; at 33.0 µM -18% | [11]; [17] 1% | [11]; at 50.0 µM -24.1% | [12]; at 1.2 µM -15% | [12]; at 3.7 µM -14% | [12]; at 11.0 µM -10% | [12]; at 33.0 µM -4% | [12]; at 100.0 µM 46% | [13]; [17] -19% | [13]; [18] 68% | [13]; at 50.0 µM 28.8% | [14]; at 1.2 µM 0% | [14]; at 3.7 µM -19% | [14]; [17] 10% | [14]; at 11.0 µM -27% | [14]; at 33.0 µM -10% | [14]; at 50.0 µM 11.1% | [14]; at 100.0 µM 45% | [15]; at 1.2 µM -7% | [15]; at 3.7 µM -20% | [15]; at 11.0 µM -22% | [15]; at 33.0 µM -11% | [1]; at 1.2 µM -4% | [1]; at 3.7 µM -5% | [1]; at 11.0 µM -8% | [1]; at 33.0 µM -12% | [2]; at 1.2 µM 2% | [2]; at 3.7 µM 0% | [2]; at 11.0 µM 2% | [2]; at 33.0 µM -4% | [2]; at 100.0 µM 61% | [3]; [17] 59% | [4]; at 1.2 µM 4% | [4]; at 3.7 µM -19% | [4]; at 11.0 µM -14% | [4]; at 33.0 µM -25% | [4]; at 100.0 µM 61%

CCCCCCCCCCCCCCCCP(=O)(O)OP(=O)(O)OCC1OC(n2ccc(N)nc2=O)C(O)C1O (centres undefined)
74% (active) and -35.4% (inactive): [3]; at 50.0 µM
73.3% (active) and 8.3% (inactive): [8]; at 50.0 µM
80.7% (active) and -3.1% (inactive): [9]; at 50.0 µM
76% (active) and -16.8% (inactive): [14]; at 50.0 µM
inactive: [5]; at 1.2 µM 3% | [5]; at 3.7 µM 3% | [5]; at 11.0 µM 4% | [5]; at 33.0 µM 3% | [5]; at 100.0 µM 5% | [6]; at 1.2 µM 3% | [6]; at 3.7 µM 4% | [6]; at 11.0 µM 6% | [6]; at 33.0 µM 3% | [6]; at 100.0 µM 3% | [16]; at 1.2 µM 0% | [16]; at 3.7 µM -5% | [16]; at 11.0 µM -6% | [16]; at 33.0 µM -2% | [16]; at 100.0 µM 18% | [8]; at 1.2 µM 2% | [8]; at 3.7 µM 1% | [8]; [17] -13% | [8]; at 11.0 µM 2% | [8]; at 33.0 µM 0% | [8]; [18] 10% | [8]; at 100.0 µM 3% | [9]; at 1.2 µM -3% | [9]; at 3.7 µM -3% | [9]; [17] -9% | [9]; at 11.0 µM -4% | [9]; at 33.0 µM -5% | [9]; [18] -13% | [9]; at 100.0 µM -3% | [10]; at 1.2 µM -2% | [10]; at 3.7 µM -1% | [10]; at 11.0 µM -1% | [10]; at 33.0 µM -1% | [10]; at 100.0 µM 1% | [11]; [17] -2% | [11]; [18] 46% | [12]; at 1.2 µM -3% | [12]; at 3.7 µM -7% | [12]; at 11.0 µM -6% | [12]; at 33.0 µM -17% | [12]; at 100.0 µM -17% | [13]; [17] 0% | [13]; [18] 6% | [13]; at 50.0 µM 59.9% and -13.4% | [14]; at 1.2 µM -1% | [14]; at 3.7 µM -2% | [14]; [17] 14% | [14]; at 11.0 µM -4% | [14]; at 33.0 µM -10% | [14]; [18] -19% | [14]; at 100.0 µM -19% | [1]; at 1.2 µM 0% | [1]; at 3.7 µM 0% | [1]; at 11.0 µM 1% | [1]; at 33.0 µM -4% | [1]; at 100.0 µM 1% | [2]; at 1.2 µM 0% | [2]; at 3.7 µM 0% | [2]; at 11.0 µM -3% | [2]; at 33.0 µM 1% | [2]; at 100.0 µM 21% | [3]; [17] -19% | [3]; [18] 26%
88.3% (active) and 3.75% (inactive): [11]; at 50.0 µM
